# Experimental data: the supplement of paper PMC8728848
# Many of the other results were omitted from the sample, so the strongest signals are more common in it than they were.
# Tests used:
# Assay in all cases: glycan array binding signal (z-score within array); higher = stronger binding
# Conditions in all cases: glycan notation: IUPAC condensed, linker removed
# [1] = molecular target: Fuc(a1-2)Gal(b1-3)GalNAc(a1-3)[Fuc(a1-2)]Gal(b1-4)Glc
# Procedure, shortened: (§1)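 Columns mapping to the same glycan were averaged after glycan names were converted to IUPAC-condensed notation. The data come from 3228 arrays in the Consortium for Functional Glycomics database, limited to those with an available protein sequence. Binding is reported as a within-array Z-score averaged across arrays of one protein sequence and across linkers.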
# [2] = molecular target: Fuc(a1-2)Gal(b1-3)GlcNAc(b1-3)Gal(b1-4)Glc
# Procedure, shortened: as §1
# [3] = molecular target: Fuc(a1-2)Gal(b1-3)GlcNAc(b1-3)[Fuc(a1-2)Gal(b1-3)GlcNAc(b1-6)]GalNAc
# Procedure, shortened: as §1
# [4] = molecular target: Fuc(a1-2)Gal(b1-4)[Fuc(a1-3)]GlcNAc(b1-3)Gal(b1-4)[Fuc(a1-3)]GlcNAc
# Procedure, shortened: as §1
# [5] = molecular target: Fuc(a1-2)[Gal(a1-3)]Gal(b1-3)GlcNAc(b1-6)GalNAc
# Procedure, shortened: as §1
# [6] = molecular target: Fuc(a1-2)[Gal(a1-3)]Gal(b1-4)GlcNAc(b1-3)GalNAc
# Procedure, shortened: as §1
# [7] = molecular target: Fuc(a1-2)[GalNAc(a1-3)]Gal(b1-4)GlcNAc(b1-3)Gal(b1-4)GlcNAc(b1-3)Gal(b1-4)GlcNAc
# Procedure, shortened: as §1
# [8] = molecular target: Fuc(a1-3)[Gal(b1-4)]GlcNAc(b1-2)Man(a1-3)[Fuc(a1-3)[Gal(b1-4)]GlcNAc(b1-2)Man(a1-6)]Man(b1-4)GlcNAc(b1-4)GlcNAc
# Procedure, shortened: as §1
# [9] = molecular target: Gal(a1-3)Gal(b1-3)[Fuc(a1-4)]GlcNAc(b1-2)Man(a1-3)[Gal(a1-3)Gal(b1-3)[Fuc(a1-4)]GlcNAc(b1-2)Man(a1-6)]Man(b1-4)GlcNAc(b1-4)GlcNAc
# Procedure, shortened: as §1
# [10] = molecular target: Gal(b1-3)GlcNAc(b1-2)Man(a1-3)[Gal(b1-3)GlcNAc(b1-2)Man(a1-6)]Man(b1-4)GlcNAc(b1-4)[Fuc(a1-6)]GlcNAc
# Procedure, shortened: as §1
# [11] = molecular target: Gal(b1-3)GlcNAc(b1-3)Gal(b1-4)GlcNAc(b1-2)Man(a1-3)[Gal(b1-3)GlcNAc(b1-3)Gal(b1-4)GlcNAc(b1-2)Man(a1-6)]Man(b1-4)GlcNAc(b1-4)GlcNAc
# Procedure, shortened: as §1
# Gal(b1-3)GlcNAc6S = molecular target: Gal(b1-3)GlcNAc6S
# Procedure, shortened: as §1
# [12] = molecular target: Gal(b1-3)[Fuc(a1-4)]GlcNAc(b1-2)Man
# Procedure, shortened: as §1
# [13] = molecular target: Gal(b1-4)GlcNAc(b1-2)Man(a1-3)Man(b1-4)GlcNAc(b1-4)GlcNAc
# Procedure, shortened: as §1
# [14] = molecular target: Gal(b1-4)GlcNAc(b1-3)Gal(b1-4)GlcNAc
# Procedure, shortened: as §1
# [15] = molecular target: Gal(b1-4)GlcNAc(b1-3)Gal(b1-4)GlcNAc(b1-2)Man(a1-3)[Gal(b1-4)GlcNAc(b1-3)Gal(b1-4)GlcNAc(b1-2)Man(a1-6)]Man(b1-4)GlcNAc(b1-4)[Fuc(a1-6)]GlcNAc
# Procedure, shortened: as §1
# [16] = molecular target: Gal(b1-4)GlcNAc(b1-3)Gal(b1-4)GlcNAc(b1-2)[Gal(b1-4)GlcNAc(b1-3)Gal(b1-4)GlcNAc(b1-6)]Man(a1-6)[Gal(b1-4)GlcNAc(b1-3)Gal(b1-4)GlcNAc(b1-2)Man(a1-3)]Man(b1-4)GlcNAc(b1-4)[Fuc(a1-6)]GlcNAc
# Procedure, shortened: as §1
# [17] = molecular target: Gal(b1-4)GlcNAc(b1-3)Gal(b1-4)GlcNAc(b1-3)Gal(b1-4)GlcNAc(b1-2)Man(a1-3)[Gal(b1-4)GlcNAc(b1-3)Gal(b1-4)GlcNAc(b1-3)Gal(b1-4)GlcNAc(b1-2)Man(a1-6)]Man(b1-4)GlcNAc(b1-4)GlcNAc
# Procedure, shortened: as §1
# [18] = molecular target: Gal(b1-4)GlcNAc(b1-3)Gal(b1-4)GlcNAc(b1-3)Gal(b1-4)GlcNAc(b1-2)Man(a1-3)[Gal(b1-4)GlcNAc(b1-3)Gal(b1-4)GlcNAc(b1-3)Gal(b1-4)GlcNAc(b1-2)Man(a1-6)]Man(b1-4)GlcNAc(b1-4)[Fuc(a1-6)]GlcNAc
# Procedure, shortened: as §1
# Gal3S(b1-4)Glc6S = molecular target: Gal3S(b1-4)Glc6S
# Procedure, shortened: as §1
# [19] = molecular target: Gal3S(b1-4)[Fuc(a1-3)]GlcNAc
# Procedure, shortened: as §1
# Gal6S(b1-4)Glc = molecular target: Gal6S(b1-4)Glc
# Procedure, shortened: as §1
# Gal6S(b1-4)Glc6S = molecular target: Gal6S(b1-4)Glc6S
# Procedure, shortened: as §1
# GalNAc(b1-3)Gal = molecular target: GalNAc(b1-3)Gal
# Procedure, shortened: as §1
# [20] = molecular target: GalNAc(b1-3)Gal(a1-4)Gal(b1-4)GlcNAc
# Procedure, shortened: as §1
# [21] = molecular target: GalNAc(b1-3)Gal(a1-4)Gal(b1-4)GlcNAc(b1-3)Gal(b1-4)Glc
# Procedure, shortened: as §1
# GalNAc(b1-3)GalNAc = molecular target: GalNAc(b1-3)GalNAc
# Procedure, shortened: as §1
binder,measurement,setting,value
Gs78B-bfa-542-29-542 (Bacteroides fragilis) (protein) SEDINRNPLLPTKEDEKMDGVIYGAYLPNLEKSVIPIGTASESTEPVNRYQIGVNLAGDAWAGYMSPRDNKFNGSKNFTNYFMYENWVNYVYSFMVTDVYSPWMQIKRISQDEGTRNDEIYALAQIIKIAALHRTTDMFGPIPYSQVGKGSFKVAYDSQESVYRSFLKELEEAVQTLDDYSNKSKEVLPAFDIVYNGDVNKWMRFANSLMLRLAIRVRFADAGLAKEYAEKAVKHPAGLINSKELAAQMGKGAGLQMKNPLKVINEEYNDTRMGATIYSYLAGYNDARAAVYFVKNNGFKAVRCGIAKSGDAYNGFTRPNVHEDDPLYWMKASEVCFLKAEGALAGFDMGGSAGDFYNAGIRMSFSENGLDNSSAETYLKDSTRKPANYTDTSNGELSANAPSSITIRWENGATEEEKLERIITQKYLAIFPNGQEAWTEWRRTGYPRQIVVAENKTNSAVLIGNGYDLGGVRRLPYPRTEYEQNGENLHNAISQYLGGVDNAATKVWWDKKSK,glycan array binding signal (z-score),[1],0.024
same,glycan array binding signal (z-score),[2],-0.826
same,glycan array binding signal (z-score),[3],0.287
same,glycan array binding signal (z-score),[4],-0.816
same,glycan array binding signal (z-score),[5],2.8
same,glycan array binding signal (z-score),[6],0.185
same,glycan array binding signal (z-score),[7],1.31
same,glycan array binding signal (z-score),[8],1.04
same,glycan array binding signal (z-score),[9],4.3
same,glycan array binding signal (z-score),[10],1.53
same,glycan array binding signal (z-score),[11],-0.404
same,glycan array binding signal (z-score),Gal(b1-3)GlcNAc6S,2.8
same,glycan array binding signal (z-score),[12],-0.693
same,glycan array binding signal (z-score),[13],0.534
same,glycan array binding signal (z-score),[14],-0.463
same,glycan array binding signal (z-score),[15],2.98
same,glycan array binding signal (z-score),[16],3.42
same,glycan array binding signal (z-score),[17],2.01
same,glycan array binding signal (z-score),[18],3.12
same,glycan array binding signal (z-score),Gal3S(b1-4)Glc6S,-0.778
same,glycan array binding signal (z-score),[19],-0.801
same,glycan array binding signal (z-score),Gal6S(b1-4)Glc,0.825
same,glycan array binding signal (z-score),Gal6S(b1-4)Glc6S,0.798
same,glycan array binding signal (z-score),GalNAc(b1-3)Gal,-0.448
same,glycan array binding signal (z-score),[20],0.47
same,glycan array binding signal (z-score),[21],1.12
same,glycan array binding signal (z-score),GalNAc(b1-3)GalNAc,-0.725
